Screens: PubChem, National Center for Advancing Translational Sciences (NCATS)
The list is not random: actives were taken first. Their share in the collection is about 10%.
hNpr1 antagonist: Natriuretic polypeptide receptor (hNpr1) antagonism - Primary qHTS; HEK293 hNpr1 GloSensor cGMP, ANP-stimulated luminescence; AID 1347048, 2019; Atrial natriuretic peptide receptor 1 (Homo sapiens), P16066; Potency, µM (doses to about 46.3 µM), without a hit: at the highest dose activity change, negative = inhibition, usual class: inhibitors; actives 1.6% (n = 76,000); calls by dose curve; also: % is scaled to controls: 0 for no effect and ±100 for the full control effect; nearly all actives have a fitted effect of over 60% in size
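HEK293 cells stably expressing human Npr1 and cGMP GloSensor pGS-40F, loaded 2 h with 2% GloSensor reagent, given compound 30 min at room temperature. Luminescence read before and 20 min after 0.1 nM hNppA.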
GPT2 inh: Primary qHTS assay for inhibitors of Glutamate pyruvate transaminase 2 (GPT2); Recombinant GPT2, coupled pyruvate oxidase/HRP Amplex Red fluorescence; Potency, µM (titrated, usually from 57.7 µM), without a hit: top-dose activity change, negative = inhibition, hits mostly inhibitors; actives 0.25% (n = 100,000); AID 1671188, 2021; also: % is scaled to controls: 0 for no effect and ±100 for the full control effect; nearly all actives have a fitted effect of over 60% in size
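Recombinant GPT2 (10ng/uL) with 250uM a-KG and 2mM L-alanine, 30 min at room temperature, in HEPES pH 7.5 buffer. Pyruvate detected by pyruvate oxidase/HRP/Amplex Red fluorescence after 30 min in the dark; AOA (50uM) as positive control.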
HEK cytotox: Cytotoxic Profiling in HEK 293 Cell Line of Diverse Libraries Using Quantitative High-Throughput Screening. HEK 293 viability, ATP luminescence (CellTiter-Glo), 48-72 h. Potency, µM (titrated, usually from 115 µM), for inactives: at the highest dose activity change, negative = cytotoxicity, hits mostly inhibitors. actives 6.6% (n = 94,000). AID 1345083, 2018; also: % is scaled to controls: 0 for no effect and ±100 for the full control effect; nearly all actives have a fitted effect of over 60% in size
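qHTS cytotoxicity; HEK 293, 250 cells/well; compound pinned; 48 or 72 hr, 37 degree Celsius, 5% CO2, 95% humidity; CellTiter-Glo, 10 min RT; luminescence (ATP).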
FLuc inh-1: Firefly luciferase inhibition profiling of diverse chemical library using quantitative high-throughput screening; purified P. pyralis luciferase, luminescence, biochemical; AID 1347043, 2019; Luciferin 4-monooxygenase (Photinus pyralis), P08659; Potency, µM (series often up to 115 µM), actives largely listed as inhibitors; actives 2.5% (n = 76,000); also: % is scaled to controls: 0 for no effect and ±100 for the full control effect; nearly all actives have a fitted effect of over 65% in size
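Luminescence read by CCD imaging after purified firefly luciferase (10nM final) was added to substrate buffer holding 10uM D-luciferin and 10uM ATP, pH 7.5, pre-dosed with compound.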
3T3 cytotox: Cytotoxic Profiling in NIH 3T3 Cell Line of Diverse Libraries Using Quantitative High-Throughput Screening; NIH 3T3 viability, CellTiter-Glo ATP luminescence, 48-72 h; Potency, µM (doses to about 96.7 µM), inactives show at the top dose activity change, negative = cytotoxicity, usual class: inhibitors; actives 4.3% (n = 94,000); AID 1345082, 2018; also: % is scaled to controls: 0 for no effect and ±100 for the full control effect; nearly all actives have a fitted effect of over 55% in size
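Luminescent ATP readout (CellTiter-Glo, 10 min RT) after 48 or 72 hr compound exposure of NIH 3T3 cells seeded at 400 cells/well in 1536-well format; quantitative HTS.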
FLuc SDR -ATP: Firefly luciferase (FLuc-C-HiBiT) SDR gain of signal screen - without ATP; Purified FLuc-C-HiBiT, Nano-Glo HiBiT luminescence, no ATP; shares compounds with FLuc inh-1; AID 1963318, 2024; actives 7.8% (n = 1,300); Potency, µM (doses to about 32.7 µM), for inactives: at the highest dose activation (signal gain), usual class: activators; also: nearly all actives have a fitted effect of over 55% in size
FLuc SDR ATP: Firefly luciferase (FLuc-C-HiBiT) SDR gain of signal screen - plus ATP; actives 8.7% (n = 1,300); shares compounds with FLuc inh-1; Potency, µM (doses to about 32.7 µM), without a hit: top-dose activation (gain of signal), hits mostly activators; purified FLuc-C-HiBiT + ATP, HiBiT complementation luminescence;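 also: signal reports ligand binding via conformational change of the enzyme rather than luciferase catalysis; % of control where 0% means no effect; nearly all actives have a fitted effect of over 55% in size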
FLuc inh-2: Firefly luciferase (FLuc-C-HiBiT) enzymatic inhibition screen - Functional assay. Potency, µM (highest dose often 32.7 µM), for the others: top-dose activity change, negative = inhibition, actives largely listed as inhibitors. shares compounds with FLuc inh-1. AID 1963320, 2024. purified FLuc-C-HiBiT enzyme, luciferin luminescence. actives 42% (n = 1,300); also: % is scaled to controls: 0 for no effect and ±100 for the full control effect; nearly all actives have a fitted effect of over 70% in size
An asterisk follows results filed as active; [ ] = another dose, or the depositor's remark. Unless noted, calls follow the shape of the dose curve; as a rule, active = well fitted curve in the direction sought with a large enough effect; inconclusive = small, poorly fitted or top-dose-only effect, or another doubt; inactive = no such curve, though single readings can be large; an effect the other way counts as inactive or inconclusive. Potency is read from the fitted curve at half-maximal effect.

How did O=C(O)c1ccc(-c2noc(-c3cccc(F)c3)n2)cc1 do in these assays?
FLuc SDR -ATP: 17%; FLuc SDR ATP: inconclusive; FLuc inh-2: 5µM*

What do the screens show for `O=C(c1[nH]ncc1Cl)N1CCOC(Cc2cccc(C(F)(F)F)c2)C1` (centres undefined)?
hNpr1 antagonist: -3%; GPT2 inh: 3%; HEK cytotox: inconclusive; FLuc inh-1: 13µM*; 3T3 cytotox: -29%; FLuc SDR -ATP: 13%; FLuc SDR ATP: 12%; FLuc inh-2: -15%

How did COC1CCN(c2ccc(-c3nc(COc4ccccc4)no3)cn2)CC1 do in these assays?
hNpr1 antagonist: inconclusive; GPT2 inh: inactive; HEK cytotox: inconclusive; FLuc inh-1: inactive; 3T3 cytotox: -28%

Results for O=C(NC1CC1)c1nc2cccnc2n(Cc2ccccc2)c1=O ?
GPT2 inh: inactive; HEK cytotox: -14%[172 µM]; 3T3 cytotox: -25%[138 µM]

How did O=C(NCc1cccnc1)c1nc(-c2ccc(F)cc2)c2ccccn12 do in these assays?
hNpr1 antagonist: -3%; GPT2 inh: inactive; HEK cytotox: inconclusive; FLuc inh-1: inactive; 3T3 cytotox: inconclusive

Results for O=C(NC1CCCC1)N1CCCC(C(=O)N2CCC(c3nc4ccncc4[nH]3)CC2)C1 (centres undefined) ?
GPT2 inh: inactive; HEK cytotox: inactive; 3T3 cytotox: -3%

How did COc1cccc(-c2ccnc(-c3nnc(C)n3Cc3ccccc3)c2)c1 do in these assays?
hNpr1 antagonist: -2%[70.6 µM]; GPT2 inh: -18%[88.5 µM]; HEK cytotox: inconclusive; FLuc inh-1: inactive; 3T3 cytotox: 79µM*

What do the screens show for `COC(=O)N(C)Cc1ccc(-c2ccccc2)cc1`?
hNpr1 antagonist: -5%[70.6 µM]; GPT2 inh: -8%[88.5 µM]; HEK cytotox: inconclusive; FLuc inh-1: inconclusive; 3T3 cytotox: inconclusive

How did COc1ccc(-c2nnc(C[C@@H]3C[C@@H](C(C)C)[C@H](CNC(=O)c4cnccn4)C=C3C)o2)cc1 do in these assays?
hNpr1 antagonist: 2%; GPT2 inh: 1%; HEK cytotox: inconclusive; FLuc inh-1: inactive; 3T3 cytotox: -6%

Results for CCCc1ccc(OCc2ccc(C(=O)Nc3ccccc3C(=O)OC)o2)cc1 ?
FLuc SDR -ATP: 12%; FLuc SDR ATP: inconclusive; FLuc inh-2: inconclusive

What do the screens show for `O=C(Nc1cccc(-c2nc3ccccc3[nH]2)c1)c1ccccc1F`?
FLuc SDR -ATP: 19%; FLuc SDR ATP: 11%; FLuc inh-2: inconclusive

What do the screens show for `c1ccc(Nc2cc3c(cn2)CN(CC2CCOC2)CCN3)cc1` (centres undefined)?
FLuc SDR -ATP: 17%[49.3 µM]; FLuc SDR ATP: 11%[49.3 µM]; FLuc inh-2: inconclusive

Results for COc1ccccc1OCC(=O)c1ccc2c(c1)N(C(C)C(=O)NCCc1ccccc1)C(=O)CO2 (centres undefined) ?
hNpr1 antagonist: 7%; GPT2 inh: inactive; HEK cytotox: inconclusive; FLuc inh-1: inactive; 3T3 cytotox: inconclusive

What do the screens show for `COc1ccc(-c2noc(-c3ccc(C)cc3Cl)n2)cc1OC`?
FLuc SDR -ATP: 20%; FLuc SDR ATP: 12%; FLuc inh-2: inconclusive

What do the screens show for `CC1(CCCCN2CCOCC2)COc2ccc(C(=O)Nc3ccc4[nH]ccc4c3)cc2N1` (centres undefined)?
hNpr1 antagonist: inconclusive; GPT2 inh: inactive; HEK cytotox: inconclusive; FLuc inh-1: inactive; 3T3 cytotox: -29%

How did Cc1cc(C)cc(-c2ccc(CN3CCCC(NC(=O)NC(C)C)C3)cc2)c1 (centres undefined) do in these assays?
GPT2 inh: 0%; HEK cytotox: -27%; 3T3 cytotox: -26%

Results for Cc1ccccc1N1CCN(C(=O)c2nnn3c2COC(c2ccc(Cl)cc2)C3)CC1 (centres undefined) ?
hNpr1 antagonist: 4%; GPT2 inh: inactive; HEK cytotox: 0%; FLuc inh-1: inactive; 3T3 cytotox: 0%

What do the screens show for `CCOC(=O)C1CCCN(C(=O)c2nc3sccn3c2-c2ccccc2)C1` (centres undefined)?
GPT2 inh: inactive; HEK cytotox: inconclusive; 3T3 cytotox: inconclusive

Results for COCCNc1ncccc1-c1noc([C@@H]2CCCN2Cc2ccncc2)n1 ?
hNpr1 antagonist: 0%[70.6 µM]; GPT2 inh: 4%[88.5 µM]; HEK cytotox: inconclusive; FLuc inh-1: inactive; 3T3 cytotox: -23%[174 µM]

What do the screens show for `COc1cccc(CNC(=O)C2CN(C3CCCCC3)C(=O)N2)c1` (centres undefined)?
GPT2 inh: inactive; HEK cytotox: -12%[172 µM]; 3T3 cytotox: -9%[138 µM]

What do the screens show for `Fc1cccc(-c2cnc(Nc3ccc(N4CCOCC4)cc3)c3c2CCO3)c1`?
hNpr1 antagonist: -28%[70.6 µM]; GPT2 inh: -4%[88.5 µM]; HEK cytotox: inconclusive; FLuc inh-1: 10µM*; 3T3 cytotox: inconclusive; FLuc SDR -ATP: 17%[49.3 µM]; FLuc SDR ATP: 10%[49.3 µM]; FLuc inh-2: inconclusive

Results for CCOC(=O)C1CCCN(C(=O)c2cn3cc(-c4ccc(F)cc4)sc3n2)C1 (centres undefined) ?
GPT2 inh: -22%; HEK cytotox: -6%; 3T3 cytotox: -19%
